# What was measured:
# Experiment in all cases: DAPPL (digital affinity profiling via proximity ligation, sequencing); 10 mM Tris-HCl pH 7.5, 50 mM NaCl, 1 mM DTT, 4% glycerol, room temperature, 30 min; GST-TFs on glutathione beads, 16-mer random dsDNA library, 0.1% formaldehyde crosslink after washing; high values mean tight binding
# [1] = molecular target: T1, ELK3 (Homo sapiens, UniProt P41970 1-407); details: protein: recombinant; tags: N-terminal GST; dsDNA, one strand shown
# T1 sequence: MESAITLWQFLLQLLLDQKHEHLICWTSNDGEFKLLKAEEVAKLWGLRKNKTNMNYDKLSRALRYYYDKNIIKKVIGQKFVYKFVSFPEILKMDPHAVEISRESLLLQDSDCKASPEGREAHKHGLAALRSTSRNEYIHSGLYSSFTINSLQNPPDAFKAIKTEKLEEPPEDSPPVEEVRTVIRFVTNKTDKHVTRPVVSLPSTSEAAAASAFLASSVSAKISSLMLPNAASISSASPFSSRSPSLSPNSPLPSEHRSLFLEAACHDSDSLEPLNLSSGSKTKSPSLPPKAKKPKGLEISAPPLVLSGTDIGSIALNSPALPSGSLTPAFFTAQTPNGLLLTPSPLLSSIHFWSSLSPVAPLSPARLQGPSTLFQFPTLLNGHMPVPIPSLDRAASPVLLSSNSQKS
# Summary of the method: (§1)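 Pools were built from human transcription factors expressed in yeast as GST fusions, captured on glutathione beads and DNA-barcoded, along with a tag-only sample. Incubation with 200 nmole of a 16-mer random double-stranded DNA library lasted 30 min at room temperature in Tris/NaCl/DTT/glycerol buffer, and was followed by washing, 0.1% formaldehyde crosslinking, proximity ligation, PCR amplification and Illumina NextSeq500 sequencing. Binding signal is the quotient of each hexamer's read frequency for a factor and its frequency for the tag-only sample.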
# [2] = molecular target: HSF1 (Homo sapiens, UniProt Q00613 1-529); details: protein: recombinant; tags: N-terminal GST; chain copies: 3; dsDNA, one strand shown
# Sequence of HSF1 (Q00613 whole entry): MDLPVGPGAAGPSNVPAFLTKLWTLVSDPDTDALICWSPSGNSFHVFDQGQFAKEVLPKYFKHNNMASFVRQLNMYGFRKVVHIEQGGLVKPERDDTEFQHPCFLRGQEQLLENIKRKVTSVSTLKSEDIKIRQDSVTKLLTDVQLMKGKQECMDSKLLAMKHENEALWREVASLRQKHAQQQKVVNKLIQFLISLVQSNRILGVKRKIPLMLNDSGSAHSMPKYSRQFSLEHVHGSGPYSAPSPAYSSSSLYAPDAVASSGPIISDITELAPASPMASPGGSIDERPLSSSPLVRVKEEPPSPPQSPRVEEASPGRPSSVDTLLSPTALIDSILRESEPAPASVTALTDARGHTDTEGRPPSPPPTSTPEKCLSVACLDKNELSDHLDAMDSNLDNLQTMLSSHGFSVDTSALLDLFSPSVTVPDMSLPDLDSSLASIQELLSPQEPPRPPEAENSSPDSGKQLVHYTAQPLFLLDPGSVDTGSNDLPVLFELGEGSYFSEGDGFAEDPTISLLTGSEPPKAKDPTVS
# Summary of the method: as §1
# [3] = molecular target: T2, ETV7 (Homo sapiens, UniProt Q9Y603 1-341); details: protein: recombinant; tags: N-terminal GST; dsDNA, one strand shown
# T2 sequence: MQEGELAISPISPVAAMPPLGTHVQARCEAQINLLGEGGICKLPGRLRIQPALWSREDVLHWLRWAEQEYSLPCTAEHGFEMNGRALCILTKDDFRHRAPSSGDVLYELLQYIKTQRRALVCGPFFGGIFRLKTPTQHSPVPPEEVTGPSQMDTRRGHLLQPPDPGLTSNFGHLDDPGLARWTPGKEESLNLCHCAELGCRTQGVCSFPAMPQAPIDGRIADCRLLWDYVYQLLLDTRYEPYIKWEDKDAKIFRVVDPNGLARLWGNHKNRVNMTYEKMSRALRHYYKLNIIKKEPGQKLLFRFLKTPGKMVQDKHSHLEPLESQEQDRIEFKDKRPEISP
# Summary of the method: as §1
# [4] = molecular target: T3, ELF5 (Homo sapiens, UniProt Q9UKW6-2 1-255); details: protein: recombinant; tags: N-terminal GST; dsDNA, one strand shown
# T3 sequence: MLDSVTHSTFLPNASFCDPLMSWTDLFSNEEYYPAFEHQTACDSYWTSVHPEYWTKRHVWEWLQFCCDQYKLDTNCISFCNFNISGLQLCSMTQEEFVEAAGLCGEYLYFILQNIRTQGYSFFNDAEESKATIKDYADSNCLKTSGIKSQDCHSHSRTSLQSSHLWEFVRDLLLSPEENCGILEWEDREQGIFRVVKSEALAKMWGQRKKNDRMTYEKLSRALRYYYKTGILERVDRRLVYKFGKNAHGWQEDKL
# Summary of the method: as §1
# [5] = molecular target: T4, ETV3 (Homo sapiens, UniProt P41162-2 1-143); details: protein: recombinant; tags: N-terminal GST; dsDNA, one strand shown
# T4 sequence: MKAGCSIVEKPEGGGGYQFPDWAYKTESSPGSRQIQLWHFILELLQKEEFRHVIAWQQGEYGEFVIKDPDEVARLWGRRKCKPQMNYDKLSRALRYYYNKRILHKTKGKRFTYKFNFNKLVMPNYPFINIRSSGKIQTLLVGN
# Summary of the method: as §1
# [6] = molecular target: ETV6 (Homo sapiens, UniProt P41212 1-452); details: protein: recombinant; tags: N-terminal GST; dsDNA, one strand shown
# Sequence of ETV6 (P41212 whole entry): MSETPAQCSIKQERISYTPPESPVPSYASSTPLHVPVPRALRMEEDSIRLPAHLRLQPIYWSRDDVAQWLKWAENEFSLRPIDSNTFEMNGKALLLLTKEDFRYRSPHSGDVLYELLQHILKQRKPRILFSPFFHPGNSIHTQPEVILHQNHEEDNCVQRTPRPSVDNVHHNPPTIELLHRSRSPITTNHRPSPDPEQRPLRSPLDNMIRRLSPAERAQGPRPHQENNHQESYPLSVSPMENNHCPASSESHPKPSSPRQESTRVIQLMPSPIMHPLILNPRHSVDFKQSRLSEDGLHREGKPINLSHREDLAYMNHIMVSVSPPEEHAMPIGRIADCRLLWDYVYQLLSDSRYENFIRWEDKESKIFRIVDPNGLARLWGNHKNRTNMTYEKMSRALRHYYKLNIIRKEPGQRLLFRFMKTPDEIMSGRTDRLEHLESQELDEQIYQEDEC
# Summary of the method: as §1
# [7] = molecular target: CRX (Homo sapiens, UniProt O43186 1-299); details: protein: recombinant; tags: N-terminal GST; dsDNA, one strand shown
# Sequence of CRX (O43186 whole entry): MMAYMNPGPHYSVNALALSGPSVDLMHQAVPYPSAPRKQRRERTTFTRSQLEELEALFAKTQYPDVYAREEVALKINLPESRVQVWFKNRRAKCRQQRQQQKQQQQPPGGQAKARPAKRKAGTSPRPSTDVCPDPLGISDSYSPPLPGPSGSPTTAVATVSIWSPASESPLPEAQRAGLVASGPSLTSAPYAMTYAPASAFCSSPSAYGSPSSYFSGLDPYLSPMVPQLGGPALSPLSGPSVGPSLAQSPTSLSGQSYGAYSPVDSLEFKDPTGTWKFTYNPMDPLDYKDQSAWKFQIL
# Summary of the method: as §1
# [8] = molecular target: T5, GABPA (Homo sapiens, UniProt Q06546 1-454); details: protein: recombinant; tags: N-terminal GST; dsDNA, one strand shown
# T5 sequence: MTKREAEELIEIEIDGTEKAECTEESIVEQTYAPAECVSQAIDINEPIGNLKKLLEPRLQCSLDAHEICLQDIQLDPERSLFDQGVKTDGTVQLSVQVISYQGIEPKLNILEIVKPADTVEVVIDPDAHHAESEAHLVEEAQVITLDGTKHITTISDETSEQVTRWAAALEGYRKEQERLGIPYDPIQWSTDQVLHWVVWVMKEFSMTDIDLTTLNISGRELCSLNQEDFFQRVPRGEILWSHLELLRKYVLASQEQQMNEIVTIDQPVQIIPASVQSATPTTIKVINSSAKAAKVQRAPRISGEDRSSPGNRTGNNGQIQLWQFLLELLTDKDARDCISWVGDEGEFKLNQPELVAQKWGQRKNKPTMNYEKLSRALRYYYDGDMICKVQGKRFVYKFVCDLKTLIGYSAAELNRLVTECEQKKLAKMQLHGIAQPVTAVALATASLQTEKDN
# Summary of the method: as §1
# [9] = molecular target: ELF1 (Homo sapiens, UniProt P32519 1-619); details: protein: recombinant; tags: N-terminal GST; dsDNA, one strand shown
# Sequence of ELF1 (P32519 whole entry): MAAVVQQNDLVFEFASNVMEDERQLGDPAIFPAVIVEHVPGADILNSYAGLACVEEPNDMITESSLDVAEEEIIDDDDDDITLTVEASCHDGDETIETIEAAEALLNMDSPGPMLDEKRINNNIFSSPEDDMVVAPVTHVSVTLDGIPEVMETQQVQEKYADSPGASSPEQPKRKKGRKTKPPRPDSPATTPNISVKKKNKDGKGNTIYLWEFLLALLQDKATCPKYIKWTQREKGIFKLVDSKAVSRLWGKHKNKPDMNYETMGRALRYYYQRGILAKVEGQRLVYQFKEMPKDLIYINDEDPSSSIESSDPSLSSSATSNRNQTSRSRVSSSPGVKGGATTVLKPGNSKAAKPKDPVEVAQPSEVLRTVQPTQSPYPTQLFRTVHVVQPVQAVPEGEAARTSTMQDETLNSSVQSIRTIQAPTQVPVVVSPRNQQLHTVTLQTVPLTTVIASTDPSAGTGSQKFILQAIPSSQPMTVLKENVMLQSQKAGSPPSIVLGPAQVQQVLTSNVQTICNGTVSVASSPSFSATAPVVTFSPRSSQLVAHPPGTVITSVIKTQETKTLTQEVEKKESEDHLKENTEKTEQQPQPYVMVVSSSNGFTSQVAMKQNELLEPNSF
# Summary of the method: as §1
# [10] = molecular target: T6, EHF (Homo sapiens, UniProt Q9NZC4 1-300); details: protein: recombinant; tags: N-terminal GST; dsDNA, one strand shown
# T6 sequence: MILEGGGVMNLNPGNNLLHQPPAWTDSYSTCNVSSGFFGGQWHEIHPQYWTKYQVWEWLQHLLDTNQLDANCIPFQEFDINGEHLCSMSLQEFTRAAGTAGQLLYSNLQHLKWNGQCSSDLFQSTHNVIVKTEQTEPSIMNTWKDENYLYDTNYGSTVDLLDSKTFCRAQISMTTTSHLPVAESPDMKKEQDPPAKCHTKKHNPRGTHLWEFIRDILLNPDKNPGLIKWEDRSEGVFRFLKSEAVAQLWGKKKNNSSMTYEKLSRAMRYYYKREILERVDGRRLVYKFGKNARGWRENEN
# Summary of the method: as §1
# [11] = molecular target: T7, ETV3L (Homo sapiens, UniProt Q6ZN32 1-361); details: protein: recombinant; tags: N-terminal GST; dsDNA, one strand shown
# T7 sequence: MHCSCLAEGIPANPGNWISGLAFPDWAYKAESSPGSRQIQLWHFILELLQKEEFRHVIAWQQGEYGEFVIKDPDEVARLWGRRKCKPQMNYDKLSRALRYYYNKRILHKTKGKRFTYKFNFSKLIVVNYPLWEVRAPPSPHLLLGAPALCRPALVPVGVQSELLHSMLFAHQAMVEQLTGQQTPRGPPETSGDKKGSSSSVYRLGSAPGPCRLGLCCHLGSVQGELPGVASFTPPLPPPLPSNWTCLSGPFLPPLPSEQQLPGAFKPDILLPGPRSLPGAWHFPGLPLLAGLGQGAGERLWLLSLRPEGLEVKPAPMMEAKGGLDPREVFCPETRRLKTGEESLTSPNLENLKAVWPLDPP
# Summary of the method: as §1
# [12] = molecular target: T8, SPDEF (Homo sapiens, UniProt O95238 1-335); details: protein: recombinant; tags: N-terminal GST; dsDNA, one strand shown
# T8 sequence: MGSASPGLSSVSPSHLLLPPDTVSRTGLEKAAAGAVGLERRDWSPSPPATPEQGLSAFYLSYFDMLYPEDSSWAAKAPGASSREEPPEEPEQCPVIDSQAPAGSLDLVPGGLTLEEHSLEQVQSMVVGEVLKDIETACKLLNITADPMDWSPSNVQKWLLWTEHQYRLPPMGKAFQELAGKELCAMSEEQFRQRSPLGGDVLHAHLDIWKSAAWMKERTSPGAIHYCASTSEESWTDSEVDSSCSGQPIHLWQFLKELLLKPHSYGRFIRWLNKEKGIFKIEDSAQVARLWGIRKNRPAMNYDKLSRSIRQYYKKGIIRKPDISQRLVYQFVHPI
# Summary of the method: as §1
# [13] = molecular target: SPIB (Homo sapiens, UniProt Q01892 1-262); details: protein: recombinant; tags: N-terminal GST; dsDNA, one strand shown
# Sequence of SPIB (Q01892 whole entry): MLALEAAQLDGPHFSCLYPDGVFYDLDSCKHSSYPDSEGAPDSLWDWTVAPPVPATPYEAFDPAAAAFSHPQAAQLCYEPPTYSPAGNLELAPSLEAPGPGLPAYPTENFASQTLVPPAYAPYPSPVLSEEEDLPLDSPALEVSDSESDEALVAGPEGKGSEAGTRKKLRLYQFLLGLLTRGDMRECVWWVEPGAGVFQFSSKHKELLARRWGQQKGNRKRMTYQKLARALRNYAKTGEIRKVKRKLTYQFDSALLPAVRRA
# Summary of the method: as §1
# [14] = molecular target: T9, SPIC (Homo sapiens, UniProt Q8N5J4 1-248); details: protein: recombinant; tags: N-terminal GST; dsDNA, one strand shown
# T9 sequence: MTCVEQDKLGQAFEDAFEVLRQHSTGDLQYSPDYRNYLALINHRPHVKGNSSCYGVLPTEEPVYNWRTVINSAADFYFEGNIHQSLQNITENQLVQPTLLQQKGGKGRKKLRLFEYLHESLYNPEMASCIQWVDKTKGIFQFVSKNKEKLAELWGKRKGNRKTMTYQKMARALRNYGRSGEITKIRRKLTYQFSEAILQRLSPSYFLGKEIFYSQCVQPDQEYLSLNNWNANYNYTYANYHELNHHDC
# Summary of the method: as §1
# [15] = molecular target: T10, ERF (Homo sapiens, UniProt P50548 1-548); details: protein: recombinant; tags: N-terminal GST; dsDNA, one strand shown
# T10 sequence: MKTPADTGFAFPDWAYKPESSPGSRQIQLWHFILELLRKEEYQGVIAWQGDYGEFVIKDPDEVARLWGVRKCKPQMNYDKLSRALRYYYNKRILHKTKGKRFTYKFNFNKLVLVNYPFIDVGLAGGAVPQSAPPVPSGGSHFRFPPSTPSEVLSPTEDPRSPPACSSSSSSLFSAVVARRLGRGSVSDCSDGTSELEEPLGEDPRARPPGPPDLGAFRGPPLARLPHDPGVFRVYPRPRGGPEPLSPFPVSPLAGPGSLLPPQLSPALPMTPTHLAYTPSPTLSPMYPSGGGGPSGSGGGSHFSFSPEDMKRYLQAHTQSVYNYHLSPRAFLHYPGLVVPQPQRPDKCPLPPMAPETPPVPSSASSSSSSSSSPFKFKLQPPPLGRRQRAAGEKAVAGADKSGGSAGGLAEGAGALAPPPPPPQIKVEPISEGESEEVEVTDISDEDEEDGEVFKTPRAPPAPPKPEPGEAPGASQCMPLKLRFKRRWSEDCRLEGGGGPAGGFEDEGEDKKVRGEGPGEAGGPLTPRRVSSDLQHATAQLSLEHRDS
# Summary of the method: as §1
sequence,measurement,setting,value
GGAAAG,binding signal,[1],"1 fold enrichment (6-mer frequency, TF over GST control)"
same,binding signal,[2],"1.29 fold enrichment (6-mer frequency, TF over GST control)"
same,binding signal,[3],"1.06 fold enrichment (6-mer frequency, TF over GST control)"
same,binding signal,[4],"1.12 fold enrichment (6-mer frequency, TF over GST control)"
same,binding signal,[5],"1 fold enrichment (6-mer frequency, TF over GST control)"
same,binding signal,[6],"1.06 fold enrichment (6-mer frequency, TF over GST control)"
TTCGGG,binding signal,[2],"1.58 fold enrichment (6-mer frequency, TF over GST control)"
same,binding signal,[7],"1 fold enrichment (6-mer frequency, TF over GST control)"
same,binding signal,[5],"1.03 fold enrichment (6-mer frequency, TF over GST control)"
CTAGAC,binding signal,[8],"1.01 fold enrichment (6-mer frequency, TF over GST control)"
same,binding signal,[9],"1.09 fold enrichment (6-mer frequency, TF over GST control)"
same,binding signal,[10],"1.01 fold enrichment (6-mer frequency, TF over GST control)"
same,binding signal,[2],"1.59 fold enrichment (6-mer frequency, TF over GST control)"
same,binding signal,[7],"1 fold enrichment (6-mer frequency, TF over GST control)"
AGGATT,binding signal,[2],"1.78 fold enrichment (6-mer frequency, TF over GST control)"
same,binding signal,[7],"2.82 fold enrichment (6-mer frequency, TF over GST control)"
same,binding signal,[11],"1.03 fold enrichment (6-mer frequency, TF over GST control)"
same,binding signal,[12],"1.04 fold enrichment (6-mer frequency, TF over GST control)"
AGACTA,binding signal,[2],"1.06 fold enrichment (6-mer frequency, TF over GST control)"
same,binding signal,[7],"1.02 fold enrichment (6-mer frequency, TF over GST control)"
TGCGAG,binding signal,[13],"1.03 fold enrichment (6-mer frequency, TF over GST control)"
same,binding signal,[2],"1.15 fold enrichment (6-mer frequency, TF over GST control)"
CAATCG,binding signal,[14],"1.03 fold enrichment (6-mer frequency, TF over GST control)"
GCGAAG,binding signal,[10],"1 fold enrichment (6-mer frequency, TF over GST control)"
same,binding signal,[2],"1.15 fold enrichment (6-mer frequency, TF over GST control)"
GAGATT,binding signal,[2],"1.25 fold enrichment (6-mer frequency, TF over GST control)"
same,binding signal,[7],"1.57 fold enrichment (6-mer frequency, TF over GST control)"
GCGAAC,binding signal,[2],"1.03 fold enrichment (6-mer frequency, TF over GST control)"
same,binding signal,[15],"1.05 fold enrichment (6-mer frequency, TF over GST control)"
same,binding signal,[3],"1.04 fold enrichment (6-mer frequency, TF over GST control)"
TAGAGA,binding signal,[2],"1.3 fold enrichment (6-mer frequency, TF over GST control)"
same,binding signal,[7],"1.15 fold enrichment (6-mer frequency, TF over GST control)"
CGAGAA,binding signal,[2],"3.31 fold enrichment (6-mer frequency, TF over GST control)"
same,binding signal,[7],"1.27 fold enrichment (6-mer frequency, TF over GST control)"
same,binding signal,[3],"1.01 fold enrichment (6-mer frequency, TF over GST control)"

# — article PMC7862700, “An all-to-all approach to the identification of sequence-specific readers for epigenetic DNA modifications on cytosine”
